Source: PubChem BioAssay (EPA / NIEHS)
Several values for one entry are separate records, joined by “and”; a condition that tells them apart may be missing. Identical values can stand only once. The source holds several records for some structures; these can differ, active in one and inactive in another. Activity calls are given as the source filed them. Rule for the calls: active = hit-call score of the fitted dose curve at least 0.9, where 1 is the maximum; inactive = score below 0.9.

Experiments:
[1] = read-out: TIMP metallopeptidase inhibitor 1 (TIMP1), TIMP1 (gene 7076); assay: BSK_hDFCGF_TIMP1: BioMAP Diversity Plus: hDFCGF Assay for TIMP metallopeptidase inhibitor 1 (TIMP1) Biomarker Activity (AID 2283062); conditions: primary human foreskin fibroblasts; actives raise or lower the signal
Summary of the method: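 Primary human foreskin fibroblasts in the hDFCGF system were dosed with compound for 24 h, then TIMP-1 was measured by ELISA. Activity was fitted bidirectionally relative to DMSO control; parallel SRB staining assessed cytotoxicity.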

[2] = read-out: Monokine induced gamma interferon (MIG), CXCL9 (gene 4283); assay: BSK_hDFCGF_MIG: BioMAP Diversity Plus: hDFCGF Assay for Monokine induced gamma interferon (MIG) Biomarker Activity (AID 2283063); conditions: primary human foreskin fibroblasts; actives raise or lower the signal
Summary of the method: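 ELISA read-out of MIG from primary human dermal fibroblasts 24 h post-dosing. Gain or loss of signal fitted bidirectionally, DMSO as baseline.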

[3] = read-out: Matrix Metallopeptidase 1 (MMP1), MMP1 (gene 4312); assay: BSK_hDFCGF_MMP1: BioMAP Diversity Plus: hDFCGF Assay for Matrix Metallopeptidase 1 (MMP1) Biomarker Activity (AID 2283064); conditions: primary human foreskin fibroblasts; actives raise or lower the signal
Summary of the method: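 MMP1 levels quantified by ELISA 24 h after dosing human dermal fibroblast cultures, with parallel SRB total-protein staining for overt cytotoxicity. Data fitted in both directions against DMSO baseline.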

[4] = read-out: Vascular cell adhesion molecule 1 (VCAM1), VCAM1 (gene 7412); assay: BSK_hDFCGF_VCAM1: BioMAP Diversity Plus: hDFCGF Assay for Vascular cell adhesion molecule 1 (VCAM1) Biomarker Activity (AID 2283065); conditions: primary human foreskin fibroblasts; actives raise or lower the signal;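 for AC50: VCAM-1 protein level quantified by ELISA after 24 h chemical exposure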
Summary of the method: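 Primary human foreskin fibroblasts (hDFCGF system) were dosed with chemical and VCAM-1 was measured by ELISA 24 h later. Bidirectional curve fitting used DMSO as negative control and activity baseline.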

[5] = read-out: Plasminogen activator inhibitor-1 (PAI1), SERPINE1 (gene 5054); assay: BSK_hDFCGF_PAI1: BioMAP Diversity Plus: hDFCGF Assay for Plasminogen activator inhibitor-1 (PAI1) Biomarker Activity (AID 2283066); conditions: primary human foreskin fibroblasts; actives raise or lower the signal
Summary of the method: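 Human skin fibroblast cultures receive chemical for 24 h before PAI-1 is measured by ELISA; signal changes are fitted bidirectionally against DMSO-treated wells.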

[6] = read-out: Intercellular Adhesion Molecule 1 (ICAM1), ICAM1 (gene 3383); assay: BSK_KF3CT_ICAM1: BioMAP Diversity Plus: KF3CT Assay for Intercellular Adhesion Molecule 1 (ICAM1) Biomarker Activity (AID 2283067); conditions: primary human keratinocytes with fibroblasts; actives raise or lower the signal
Summary of the method: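 Human keratinocyte plus foreskin fibroblast primary co-culture was exposed to chemical for 24 h. ICAM-1 was then quantified by ELISA, and the data were fit bidirectionally against DMSO as the negative control and baseline.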

[7] = read-out: Interferon-gamma inducible Protein 10 (IP10), CXCL10 (gene 3627); assay: BSK_KF3CT_IP10: BioMAP Diversity Plus: KF3CT Assay for Interferon-gamma inducible Protein 10 (IP10) Biomarker Activity (AID 2283068); conditions: primary human keratinocytes with fibroblasts; actives raise or lower the signal
Summary of the method: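 ELISA read-out of IP-10 after 24 h chemical dosing of human skin primary co-culture (keratinocytes, foreskin fibroblasts). Gain or loss of signal relative to DMSO, bidirectional curve fit.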

[8] = BSK_KF3CT_SRB: Viability Assessment in the BioMAP Diversity Plus: KF3CT Assay (AID 2283069); conditions: primary human keratinocytes with fibroblasts;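 note: total protein by sulforhodamine B staining as a cytotoxicity measure; read 24 h after compound addition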
Summary of the method: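 Cytotoxicity was gauged by SRB staining (0.1% SRB, 10% TCA fixation, 560 nm) of parallel cultures at 24 h. The cells were primary human skin keratinocytes co-cultured with fibroblasts, and activity was fitted in both directions against DMSO.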

[9] = read-out: Interleukin-1 alpha (IL1a), IL1A (gene 3552); assay: BSK_KF3CT_IL1a: BioMAP Diversity Plus: KF3CT Assay for Interleukin-1 alpha (IL1a) Biomarker Activity (AID 2283070); conditions: primary human keratinocytes with fibroblasts; actives raise or lower the signal
Summary of the method: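 IL-1a was detected by ELISA 24 h after chemical treatment of a co-culture of human skin keratinocytes and foreskin fibroblasts. Gain or loss of signal was fitted against the DMSO baseline.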

[10] = read-out: TIMP metallopeptidase inhibitor 2 (TIMP2), TIMP2 (gene 7077); assay: BSK_KF3CT_TIMP2: BioMAP Diversity Plus: KF3CT Assay for TIMP metallopeptidase inhibitor 2 (TIMP2) Biomarker Activity (AID 2283071); conditions: primary human keratinocytes with fibroblasts; actives raise or lower the signal
Summary of the method: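 Measurements come from ELISA detection of TIMP-2 at 24 hours in a dosed human keratinocyte and foreskin fibroblast co-culture. DMSO serves as negative control and baseline.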

Measured: AC50

CN(C)CCOC(c1ccccc1)c1ccccc1
inactive: all assays above

OCC(F)(F)C(F)(F)C(F)(F)C(F)(F)C(F)(F)C(F)(F)C(F)(F)C(F)(F)C(F)(F)C(F)(F)C(F)(F)F
inactive: [1] | [2] | [3] | [4] | [5] | [6] | [7] | [8] | [9] | [10]
active: [4] 0.189 µM

O=C(CC(=O)C(F)(F)C(F)(F)C(F)(F)F)c1cccs1
inactive: [1] | [2] | [3] | [4] | [5] | [6] | [7] | [8] | [9] | [10]
active: [2] 7.78 µM | [3] 7.77 µM

C=COC(=O)C(C)(C)CCCCCC
active: [1] 28.5 µM | [2] 35 µM | [3] 3.97 µM | [4] 30.2 µM | [5] 30.3 µM | [6] 37.2 µM | [7] 34.7 µM | [8] 34.4 µM | [9] 30.9 µM | [10] 27.6 µM

COc1cccc(O)c1
inactive: all assays above

CCCCC=O
inactive: all assays above

O=C(O)CCC(F)(F)C(F)(F)C(F)(F)C(F)(F)C(F)(F)F
active: [3] 13.8 µM
inactive: [1] | [2] | [3] | [4] | [5] | [6] | [7] | [8] | [9] | [10]

O=C1NS(=O)(=O)c2ccccc21
inactive: all assays above

Oc1c(Cl)cc(Cl)cc1Sc1cc(Cl)cc(Cl)c1O
active: [1] 2.06 µM and 1.74 µM | [2] 2.22 µM | [3] 2.14 µM and 2.37 µM | [4] 1.43 µM and 1.52 µM | [5] 1.23 µM and 1.32 µM | [6] 3.11 µM and 3.28 µM | [7] 2.75 µM and 2.98 µM | [9] 2.22 µM and 2.17 µM | [10] 1.96 µM and 2.15 µM
inactive: [8]

CC(=O)Nc1ccc(O)cc1
inactive: all assays above

O=P(O)(O)CCC(F)(F)C(F)(F)C(F)(F)C(F)(F)C(F)(F)C(F)(F)C(F)(F)C(F)(F)F
inactive: [1] | [2] | [3] | [4] | [6] | [7] | [8] | [9] | [10]
active: [2] 0.615 µM | [5] 29.5 µM and 18.4 µM

Oc1cc2ccccc2cc1O
inactive: all assays above

CCC(C)c1ccccc1O (configuration not stated)
inactive: all assays above

CCCCC(CC)C(=O)O (configuration not stated)
inactive: all assays above

O=C(NCc1ncc(C(F)(F)F)cc1Cl)c1c(Cl)cccc1Cl
inactive: all assays above

CCCCCCCCCCCCCCCCCC[N+](C)(C)Cc1ccccc1
active: [1] 0.553 µM | [2] 1.86 µM | [3] 3.93 µM | [4] 0.715 µM | [5] 0.636 µM | [6] 5.58 µM | [7] 2.54 µM | [8] 2.62 µM | [9] 4.24 µM | [10] 3.25 µM

Cc1ccc(N=Nc2c(O)ccc3ccccc23)c(C)c1
active: [4] 5.25 µM | [10] 4.11 µM
inactive: all other assays above

O=C(O)C(F)(F)OC(F)(F)C(F)(F)OC(F)(F)C(F)(F)OC(F)(F)C(F)(F)C(F)(F)C(F)(F)F
inactive: [8]
active: [1] 10.6 µM and 8.08 µM | [2] 12.1 µM and 10.3 µM | [3] 7.6 µM and 8.44 µM | [4] 7.84 µM and 6.66 µM | [5] 11.4 µM | [6] 20.7 µM and 21.8 µM | [7] 7.51 µM and 7.14 µM | [8] 8.04 µM | [9] 14.2 µM and 11.1 µM | [10] 8.14 µM and 7.33 µM

O=S(=O)(O)C(F)(F)C(F)(F)C(F)(F)C(F)(F)C(F)(F)C(F)(F)C(F)(F)C(F)(F)C(F)(F)C(F)(F)F
inactive: [1] | [2] | [3] | [4] | [5] | [7] | [8] | [9] | [10]
active: [1] 11.5 µM | [4] 0.201 µM | [6] 6.49 µM and 3.75 µM

C=CC(=O)OCCC(F)(F)C(F)(F)C(F)(F)C(F)(F)C(F)(F)C(F)(F)C(F)(F)C(F)(F)F
inactive: all assays above

O=C(NO)c1ccccc1
inactive: all assays above

CN(CCO)S(=O)(=O)C(F)(F)C(F)(F)C(F)(F)C(F)(F)C(F)(F)C(F)(F)C(F)(F)C(F)(F)F
inactive: all assays above

CC1=NN(c2ccccc2)C(=O)C1
inactive: all assays above

Clc1ccc(Nc2nnc(Cc3ccncc3)c3ccccc23)cc1
active: [10] 3.02 µM
inactive: all other assays above

Oc1ccc(Cc2ccccc2O)cc1
inactive: all assays above

O=C(c1ccccc1)c1ccccc1
inactive: all assays above

CC(C)(C)c1ccc(O)c(O)c1
inactive: [5] | [8] | [10]
active: [1] 31.6 µM | [2] 31.2 µM | [3] 30.6 µM | [4] 15.5 µM | [6] 5.79 µM | [7] 33.8 µM | [9] 13 µM

CCCCCCCCCCCCCCC
inactive: all assays above

CCCCCCCCCCCC
active: [1] 7.88 µM and 9.41 µM | [2] 11.6 µM and 10.2 µM | [3] 5.36 µM and 7.16 µM | [4] 8.36 µM and 7.77 µM | [5] 11.2 µM and 10.6 µM | [6] 15.2 µM and 15.8 µM | [7] 11.1 µM and 10.1 µM | [9] 11.4 µM and 12.2 µM | [10] 7.91 µM and 9.05 µM
inactive: [8]

CC[N+](CC)(CC)Cc1ccccc1
inactive: all assays above

Cc1ccc(C(=O)c2ccccc2)cc1
active: [1] 31.4 µM | [2] 29.5 µM | [3] 30.7 µM | [4] 30.5 µM | [5] 20 µM | [9] 20 µM | [10] 30.3 µM
inactive: [6] | [7] | [8]

N=C(N)c1ccc(OCCCCCOc2ccc(C(=N)N)cc2)cc1
active: [1] 27.2 µM | [4] 28.1 µM | [5] 28.5 µM
not listed: [3]
inactive: all other assays above

CS(=O)(=O)c1ccc([C@@H](CC2CCCC2)C(=O)Nc2cnccn2)cc1Cl
active: [5] 20 µM
inactive: all other assays above
